The source made the active and inactive calls. Rule for the calls: active = hit-call score of the fitted dose curve at least 0.9, where 1 is the maximum; inactive = score below 0.9.

From PubChem BioAssay (EPA / NIEHS) come the findings set out here.

The assay in a line: ATG_Ets_CIS: Attagene CIS-FACTORIAL HepG2 Assay for human Erythroblast Transformation Specific (ETS) (AID 2282941). Conditions: HepG2 ETS cis-reporter transcription, actives raise or lower the signal. The protocol:
ATG_CIS is a cell-based, multiplexed-readout assay that uses HepG2, a human liver cell line, with measurements taken at 24 hours after chemical dosing in a 24-well plate.ATG_Ets_CIS is one of 52 assay component(s) measured or calculated from the ATG_CIS assay. It is designed to make measurements of mRNA induction, a form of inducible reporter, as detected with fluorescence intensity signals by Reverse transcription polymerase chain reaction (RT-PCR) and Capillary electrophoresis technology.Data from the assay component ATG_Ets_CIS was analyzed into 1 assay endpoint. This assay endpoint, ATG_Ets_CIS, was analyzed with bidirectional fitting relative to DMSO as the negative control and baseline of activity. Using a type of inducible reporter, measures of mRNA for gain or loss-of-signal activity can be used to understand the reporter gene at the transcription factor-level as they relate to the gene ETS1. Furthermore, this assay endpoint can be referred to as a primary readout, because this assay has produced multiple assay endpoints where this one serves a reporter gene function. To generalize the intended target to other relatable targets, this assay endpoint is annotated to the dna binding intended target family, where the subfamily is winged helix-turn-helix.
Human liver HepG2 cells are transiently transfected with multiple reporter transcription units (MRTUs) in 6-well plates using FuGene 6 reagent (Roche; 3 ml FuGene/1 mg DNA). The MRTU constructs are regulated by a cis-regulating element (promoter). […] A major difference between the CIS and TRANS system is that in CIS activities of endogenous TFs are measured, whereas the TRANS assay evaluates changes in activities of exogenous, chimeric NR-Gal4 proteins. […] At the end of 24 hour incubation, total RNA was isolated using TriZol reagent (Invitrogen). The isolated RNA is then reverse-transcribed using oligo(dT) primer and Mo-MLV reverse transcriptase (Invitrogen) with DNAse I (Ambion) treatment for 30 min. The one-tenth of the produced cDNA was amplified by PCR using Taq DNA polymerase (Invitrogen) and two reporter sequence-specific primers. The PCR products were fluorescently labeled by primer extension with 6-arboxyfluorescein (6-FAM) 5'-labeled reporter sequence-specific primer (2 min at 95 C, 20 s at 68 C and 10 min at 72 C) and these products were digested with 5U of HpaI (New England Biolabs) for 2h at 37 C. The fragments were purified using Qiaquick PCR columns (Qiagen), analyzed on an ABI 3130xL genetic analyzer (Applied Biosystems) with peak positions identified by using a set of X-rhodamine (ROX)-labeled MapMarker1000 molecular weight standards (BioVentures). The raw capillary electrophoresis data was processed using Attagraph software (Attagene).
Regarding `C/C=C(\C)C(=O)OCC/C=C\CC`, the molecule was called inactive.

In the case of `COC(=O)CCSCCC(=O)OC`, the call was inactive.

Consider `CCCCn1cc[n+](C)c1`, for which the molecule was classed as inactive.

On to `C=CCOCC(CC)(CO)COCC=C`, for which the call was inactive.

For the molecule `COc1c2occc2cc2ccc(=O)oc12`, the molecule was called inactive.

For the molecule `CCCCNC(N)=O`, the molecule was called inactive.

Turning to `CCCCCC1CCCC(=O)O1` (stereo not given), the molecule was classed as inactive.

Turning to `COC(OC)C(C)c1ccccc1` (stereo not given), the molecule was called inactive.

For `C=C1CC[C@H]2C[C@@H]1C2(C)C`, the molecule was called inactive.

On to `CCCCCCCC#N`, for which the molecule was classed as inactive.

With `CN(C)Cc1cc(C(C)(C)C)c(O)c(C(C)(C)C)c1`, the result was inactive.

Take `CC(C)n1c(/C=C/[C@@H](O)C[C@@H](O)CC(=O)O)c(-c2ccc(F)cc2)c2ccccc21`: the result was inactive.

With `Cc1cc(C)c(S(=O)(=O)O)cc1N=Nc1cc(S(=O)(=O)O)c2ccccc2c1O`, the outcome was inactive.

On to `N#CCN(CC#N)CCN(CC#N)CC#N`, for which the outcome was inactive.

Take `CC(=O)c1nccs1`: the outcome was inactive.

Take `COCCCN`: the call was inactive.

As for `O=[N+]([O-])c1ccccc1C(F)(F)F`, the molecule was classed as inactive.

In the case of `CC=CC(=O)O`, the molecule was classed as inactive.

With `CCCOCCC`, the call was inactive.

With `CC/C=C\CC/C=C/C(OCC)OCC`, the AC50 is 100 µM (active).

With `C[Si](C)(C)O[Si](C)(C)O[Si](C)(C)C`, the molecule was classed as inactive.

For the molecule `O=C(C1CCCCC1)N1CC(=O)N2CCc3ccccc3C2C1` (stereo not given), the molecule was classed as inactive.

As for `C=CC(C)(CCC=C(C)C)OC(=O)c1ccccc1` (stereo not given), the outcome was inactive.

For the molecule `O=C(O)/C=C/C(=O)O`, the molecule was called inactive.

In the case of `CC[N+](CC)(CC(=O)Nc1c(C)cccc1C)Cc1ccccc1` (tested in a mixture with another compound), the result was inactive.

In the case of `O=C1NC(=O)[C@@H]2CC=CC[C@H]12`, the molecule was classed as inactive.

Take `CCCCCCC1CCCC(=O)O1` (stereo not given): the molecule was called inactive.

On to `CCC(C)(CCC(C)C)C(=O)O` (stereo not given), for which the molecule was classed as inactive.

Regarding `CC(C)(C)NC(=O)[C@@H]1CN(Cc2cccnc2)CCN1C[C@@H](O)C[C@@H](Cc1ccccc1)C(=O)N[C@H]1c2ccccc2C[C@H]1O`, the call was inactive.

Turning to `c1cc[c]([Bi]([c]2ccccc2)[c]2ccccc2)cc1`, the molecule was classed as inactive.

In the case of `CCCCCCOC(=O)CCCCCCCC(=O)OCCCCCC`, the outcome was inactive.

Take `CC1(C)S[C@@H]2[C@H](NC(=O)[C@H](N)c3ccccc3)C(=O)N2[C@H]1C(=O)O`: the result was inactive.

For `CN(C)CCCN1c2ccccc2CCc2ccc(Cl)cc21`, the molecule was classed as inactive.

With `CC(=O)Nc1c(I)c(NC(C)=O)c(I)c(C(=O)O)c1I`, the molecule was classed as inactive.

Consider `CCCCCCC1CCC(=O)O1` (stereo not given), for which the molecule was called inactive.

For the molecule `CCOC(=O)c1ccccc1`, the AC50 was 180 µM (active).

As to `CCC(C)NC(N)=O` (stereo not given), the result was inactive.

For `Clc1ccc(Sc2cc(Cl)c(Cl)cc2Cl)cc1`, the result was inactive.

As to `C=C(C)C(=O)OCC1CCCO1` (stereo not given), the molecule was classed as inactive.

Consider `CC(O)(P(=O)(O)O)P(=O)(O)O`, for which the result was inactive.
